Experimental data published in PubChem BioAssay AID435022 (Sanford-Burnham Center for Chemical Genomics, 2010).
About 1,100 (0.33%) of roughly 330,000 compounds were called active. Cut-off read from the data, not from the text of the source: active = inhibition above about 35%; inactive = the rest. For the sample, actives were picked, then their nearest neighbours and some compounds at random.

Experiment: lowers stimulated NF-kB luciferase signal in 697 B cells – cell-based, luminescence, uHTS, B-cell NF-kB inhibitor project, primary screen (AID 435022)
Settings: 697 B-cell NF-kB luciferase reporter, PMA/ionomycin, 16 h; at 4 µM; hits give high values

Structure (SMILES)	inhibition
CNC(=O)c1ccc(NC(=O)c2cccc(C(F)(F)F)c2)cc1	40.3% (active)
CCOc1ccc(C(c2c(C)[nH][nH]c2=O)c2c(C)[nH][nH]c2=O)cc1OCC	35.5% (active)
O=C(C(NS(=O)(=O)c1cccc2nsnc12)c1ccccc1)N1CCN(c2ccccc2)CC1 (stereo not given)	-0.239% (inactive)
O=C1Nc2ccc(Br)cc2/C1=N/N=C/C1=C(N2CCOCC2)C(=C\c2ccccc2)/CC1	13.3% (inactive)
O=C(O)CN(Cc1ccco1)S(=O)(=O)c1ccccc1	18.8% (inactive)
CC(=O)Nc1nc(C)c(Cc2ccccc2)c(=O)[nH]1	16.1% (inactive)
COc1ccc(NC(=O)Nc2ccc3c(c2)C(=O)N([C@H](C)CO)C[C@H](C)[C@@H](CN(C)C(=O)Nc2ccc4c(c2)OCO4)O3)cc1	-1.97% (inactive)
Cn1nc(C(F)(F)F)cc1-c1ccc(/C=C(\C#N)C(=O)c2cccc(C(F)(F)F)c2)s1	-34.9% (inactive)
COc1ccc2[nH]c(C(=O)N/N=C/c3cc(OC)c(OC)c(OC)c3)cc2c1	-5.61% (inactive)
COc1ccc(OCC(=O)NN2Cc3ccccc3C2=N)cc1	0.554% (inactive)
COCCNC(=O)C1CCN(C(=O)C2CC(=O)N(c3ccc(C)cc3)C2)CC1 (stereo not given)	-0.961% (inactive)
S=C(c1ccc(-c2ccccc2)o1)N1CCCCC1	-134% (inactive)
CCCCc1nnc(NC(=O)CSc2nc(N)cc(=O)[nH]2)s1	13.3% (inactive)
COc1ccc(CNC(=O)CNC(=O)c2sc3ccccc3c2Cl)cc1OC	35% (active)
Cn1c(=O)n(C)c2cc(C(=O)Nc3ccc4c(c3)OCO4)ccc21	37.8% (active)
CN(C(=O)COc1nnc(-c2cccs2)c(-c2cccs2)n1)c1ccccc1	2.99% (inactive)
CC12CN3CCN(CC(C3)/C1=N\NC(=O)c1ccccc1N)C2	-5.67% (inactive)
CC(=O)Nc1ccc(S(=O)(=O)NC2(C(F)(F)F)C(=O)Nc3c2c(=O)[nH]c(=O)n3Cc2ccccc2)cc1 (stereo not given)	3.75% (inactive)

Structure (SMILES)	inhibition
Cc1oc2c(C)c3oc(=O)c(CC(=O)N[C@@H](CC(C)C)C(=O)N[C@@H](Cc4ccccc4)C(=O)O)c(C)c3cc2c1C	22.3% (inactive)
Cn1c(=O)cc(SCC(=O)N2CCN(C(=O)c3ccco3)CC2)c2ccccc21	-1.63% (inactive)
COc1ccc(C=C(C#N)C#N)c(CSc2ccccn2)c1	7.7% (inactive)
O=C(Nc1ccc(-c2csc(Nc3cccc(C(F)(F)F)c3)n2)cc1)c1cccc(C(F)(F)F)c1	-26.3% (inactive)
O=C(CNC(=O)Cc1ccccc1)NCC(=O)OCC(=O)c1ccccc1Cl	12.5% (inactive)
CC(C)n1cnc2c(Nc3cccc(Cl)c3)nc(N(CCO)CCCO)nc21	-41.1% (inactive)
CCN(CCCNC(=O)c1ccc2c(c1)NC(=O)CN2C)c1cccc(C)c1	-19.3% (inactive)
COc1ccc(C(=O)n2nc(-c3ccc(C)cc3)nc2N)cc1OC	7.38% (inactive)
Cc1nc2ccccc2c(=O)n1-c1ccc(F)c(NC(=O)c2cccs2)c1	-10.2% (inactive)
COC1(C2=NCCN2)COc2ccccc2O1 (stereo not given)	17.1% (inactive)
C/C(=N\Nc1nc(N2CCOCC2)nc(N2CCOCC2)n1)c1ccc([N+](=O)[O-])cc1	5.8% (inactive)
CC(=O)N(OCc1ccc(OC(C)C)c(Cl)c1)C(C)=O	-2.83% (inactive)
O=C(NCCCN1CCOCC1)c1cc(-c2ccc(Cl)cc2)on1	46.3% (active)
Cn1c(CCCOc2ccc(Cl)cc2Cl)n[nH]c1=S	-42.5% (inactive)
CC1(C)Oc2ccc3ccc(=O)oc3c2/C(=N/O)C1=O	-15.2% (inactive)
CC(=O)c1c(C)[nH]c(C(=O)COC(=O)c2cccc(S(=O)(=O)N(C)c3ccccc3)c2)c1C	-50% (inactive)
O=C(C1CCC1)N1CCN(S(=O)(=O)c2ccc([N+](=O)[O-])cc2)CC1	38.2% (active)
